Measured values published in PubChem BioAssay (EPA / NIEHS).
Results filed as inconclusive are left out. Activity calls are given as the source filed them. Rule for the calls: active = hit-call score of the fitted dose curve at least 0.9, where 1 is the maximum; inconclusive = response in the unintended direction; inactive = score below 0.9.

biological target: Nuclear receptor subfamily 4 group A member 2 (Homo sapiens) (UniProt P43354); experiment: ATG_NURR1_TRANS: Attagene TRANS-FACTORIAL HepG2 Assay for human Nuclear Receptor Related Protein 1 (NURR1) (AID 2282985); details: HepG2 Attagene TRANS reporter, mRNA readout
Sequence (P43354 whole entry, looked up, the tested form may be a part): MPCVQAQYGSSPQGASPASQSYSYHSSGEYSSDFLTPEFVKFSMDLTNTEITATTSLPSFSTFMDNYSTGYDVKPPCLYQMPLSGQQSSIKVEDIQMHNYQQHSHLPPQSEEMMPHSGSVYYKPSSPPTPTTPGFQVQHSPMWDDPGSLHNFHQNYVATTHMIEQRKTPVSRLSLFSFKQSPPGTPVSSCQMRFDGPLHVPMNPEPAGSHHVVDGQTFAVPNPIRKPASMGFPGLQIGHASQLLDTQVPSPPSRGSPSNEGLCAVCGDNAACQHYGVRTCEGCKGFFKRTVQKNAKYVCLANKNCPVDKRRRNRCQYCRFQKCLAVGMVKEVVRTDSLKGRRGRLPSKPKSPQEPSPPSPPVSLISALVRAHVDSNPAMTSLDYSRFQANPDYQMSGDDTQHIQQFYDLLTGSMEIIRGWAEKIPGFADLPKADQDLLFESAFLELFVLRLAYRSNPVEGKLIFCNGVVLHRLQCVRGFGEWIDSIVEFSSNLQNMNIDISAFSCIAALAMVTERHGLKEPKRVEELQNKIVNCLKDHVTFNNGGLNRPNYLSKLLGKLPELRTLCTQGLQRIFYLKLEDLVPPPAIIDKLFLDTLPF
Summary of the method: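 Read-out: reporter mRNA induction by RT-PCR plus capillary electrophoresis with fluorescence detection, after 24 h dosing of transfected HepG2 cells. Exogenous NR-Gal4 chimera activity drives GAL4-UAS reporter; activity fitted upward versus DMSO.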

Compound | outcome
CCCCCCCCCCCC#N | inactive
CCCCNP(N)(N)=S | inactive
CC(=O)C=Cc1ccccc1 | inactive
CCC(=O)c1ccc(Cl)cc1 | inactive
Nc1ccccc1C(=O)Oc1ccc2ccccc2c1 | inactive
C=CC(=O)OC | inactive
N#CCNCC#N | inactive
CN1C[C@H](C(=O)N[C@]2(C)O[C@@]3(O)[C@@H]4CCCN4C(=O)[C@H](Cc4ccccc4)N3C2=O)C=C2c3cccc4[nH]cc(c34)C[C@H]21 | inactive
Nc1cc(Cl)cc(Cl)c1 | inactive
O=[N+]([O-])c1ccc(Cl)cc1 | inactive
Cc1ccc(C)c2ccccc12 | inactive
c1cc(OCC2CO2)ccc1Cc1ccc(OCC2CO2)cc1 (stereo not given) | inactive
C=CC(=O)OCCCCOC(=O)C=C | inactive
CCOC(=O)C1OC1(C)c1ccccc1 (stereo not given) | inactive
COc1ncc(F)c2nc(S(=O)(=O)Nc3c(F)cccc3F)nn12 | inactive
CC(C)[C@@H](C(=O)O[C@@H](C#N)c1cccc(Oc2ccccc2)c1)c1ccc(Cl)cc1 | inactive
C[C@]12CC[C@H]3[C@@H](CC[C@@]45O[C@@H]4C(O)=C(C#N)C[C@]35C)[C@@H]1CC[C@@H]2O | inactive
O=[N+]([O-])c1cc([N+](=O)[O-])c2ccccc2c1 | inactive
C=CC(=O)OCCO | inactive
CCCCCCCCCCCCCCCC[N+](C)(C)C | inactive
